This is an account of results in PubChem BioAssay (Tox21).

The nature of test [1]: A CellTox Green Cytotoxicity Assay to monitor cytotoxicity in HEK293 cells - 16 hour (AID 1224888). Also: nearly all actives have a fitted effect of over 35% in size. In short, it runs like this: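 Cytotoxicity was tracked continuously in HEK293 cells by a DNA-binding dye excluded from viable cells. Compounds were transferred in DMSO 5 h after seeding; fluorescence was recorded at intervals up to 40 h.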
The nature of test [2]: qHTS RealTime-Glo MT Cell Viability Assay in HepG2 cells - 0 hour (AID 1224889). Also: nearly all actives have a fitted effect of over 50% in size. Also: potency is read from the fitted curve at half-maximal effect. In short, it runs like this: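 Tox21 10K library screened in qHTS format on HepG2 cells carrying RealTime-Glo reagents. Compounds were added after a 5 h preincubation, and the luminescent signal from continuous culture was measured repeatedly during 40 h treatment.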
A general note: qHTS replaces the single test concentration by a dilution series.

Test [3] can be described thus: A CellTox Green Cytotoxicity Assay to monitor cytotoxicity in HepG2 cells - 8 hour (AID 1224890). Also: nearly all actives have a fitted effect of over 45% in size. Summed up: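 Real-time, homogeneous cytotoxicity readout: dead-cell DNA staining by CellTox Green in HepG2 monolayers, fluorescence measured at timed intervals up to 40 h of continuous compound exposure.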
A short description of test [4]: qHTS assay to identify small molecule antagonists of the estrogen receptor alpha (ER-alpha) signaling pathway using the BG1 cell line in the presence of 0.1 nM 17-beta-estradiol - cell viability counter screen (AID 1259241). Also: nearly all actives have a fitted effect of over 40% in size. In short, it runs like this: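 Estradiol-stimulated (0.1 nM) VM7Luc4E2 cells exposed to compounds 22 hr; viability measured by fluorescence of cleaved CellTiter-Fluor substrate after 30 min.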

Test [5] is described as follows: qHTS assay to identify small molecule antagonists of the androgen receptor (AR) signaling pathway using the MDA cell line in the presence of 0.5 nM R1881 - cell viability counter screen (AID 1259242). Also: nearly all actives have a fitted effect of over 45% in size. Summed up:
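Cytotoxicity toward MDA-kb2 cells is measured by CellTiter-Fluor live-cell protease fluorescence after 16 hr compound exposure at 37C in the presence of 0.5 nM R1881 stimulator.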

The target in test [6] is Androgen receptor (Homo sapiens) (UniProt P10275). The test is described as follows: qHTS assay to identify small molecule antagonists of the androgen receptor (AR) signaling pathway using the MDA cell line in the presence of 0.5 nM R1881 (AID 1259243). Also: nearly all actives have a fitted effect of over 50% in size. Also: potency is read from the fitted curve at half-maximal effect. Summed up: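 Steps: seed MDA-kb2 cells, incubate 5 hr at 37C; pin-transfer compounds in DMSO; add R1881 to 0.5 nM final; incubate 16 hr; add ONE-Glo, wait 30 min at room temperature; read luminescence.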

Test [7] is described as follows: qHTS assay to identify small molecule HDAC inhibitors (AID 1259364). Also: nearly all actives have a fitted effect of over 45% in size. Also: potency is read from the fitted curve at half-maximal effect. As to activity change, negative = inhibition: top concentration of the series differs between compounds. In short, it runs like this:
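Homogeneous cell-based luminescent assay of endogenous class I/II HDAC activity; HCT-116 cells, 2 h compound exposure, 30 min HDAC-Glo development at RT.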

A short description of test [8]: qHTS assay to identify small molecule HDAC inhibitors - cell viability counter screen (AID 1259365). Also: series mostly up to about 92 µM; nearly all actives have a fitted effect of over 50% in size. Summed up:
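After overnight seeding at 1,500 cells per well, wild-type HCT-116 cultures took up compounds in DMSO for 2hr at 37 C. Viable cell content came from luminescence with CellTiter-Glo.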

The target of test [9] is Estrogen receptor (Homo sapiens) (UniProt P03372). Nature of the test: qHTS assay to identify small molecule antagonists of the estrogen receptor alpha (ER-alpha) signaling pathway using the BG1 cell line in the presence of 0.1 nM 17-beta-estradiol (AID 1259244). Also: nearly all actives have a fitted effect of over 50% in size. Summed up: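 After 5 days in hormone-depleted medium (charcoal-stripped serum, no phenol red), VM7Luc4E2 cells were seeded, incubated 24 h, then co-treated with compound and 0.1 nM (final) estradiol for 22 h before luminescence detection.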

Test [10] is described as follows: qHTS assay to identify small molecule phospholipidosis (PLD) inducers (AID 1259344; active = well fitted curve in the direction sought with a large enough effect; an effect the other way counts as inactive or inconclusive). Summed up: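 Phospholipidosis is scored by imaging LipidTOX-stained pits in HepG2 cells exposed to compound for 24 h at 37 C; pit counts and integrated intensities per well and per cell serve as outputs.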

Structures are written as SMILES. A number with no mark means an inactive call. Inconclusive results are not listed. Active and inactive are the calls of the source. Unless noted, calls follow the shape of the dose curve; as a rule, active = well fitted curve in the direction sought with a large enough effect in the repeat runs; inconclusive = weak or mixed curves; inactive = no such curve, though single readings can be large; an effect the other way counts as inactive or inconclusive.
% is scaled to controls: 0 for no effect and ±100 for the full control effect.

Androgen receptor (Homo sapiens), sequence (P10275 whole entry, looked up): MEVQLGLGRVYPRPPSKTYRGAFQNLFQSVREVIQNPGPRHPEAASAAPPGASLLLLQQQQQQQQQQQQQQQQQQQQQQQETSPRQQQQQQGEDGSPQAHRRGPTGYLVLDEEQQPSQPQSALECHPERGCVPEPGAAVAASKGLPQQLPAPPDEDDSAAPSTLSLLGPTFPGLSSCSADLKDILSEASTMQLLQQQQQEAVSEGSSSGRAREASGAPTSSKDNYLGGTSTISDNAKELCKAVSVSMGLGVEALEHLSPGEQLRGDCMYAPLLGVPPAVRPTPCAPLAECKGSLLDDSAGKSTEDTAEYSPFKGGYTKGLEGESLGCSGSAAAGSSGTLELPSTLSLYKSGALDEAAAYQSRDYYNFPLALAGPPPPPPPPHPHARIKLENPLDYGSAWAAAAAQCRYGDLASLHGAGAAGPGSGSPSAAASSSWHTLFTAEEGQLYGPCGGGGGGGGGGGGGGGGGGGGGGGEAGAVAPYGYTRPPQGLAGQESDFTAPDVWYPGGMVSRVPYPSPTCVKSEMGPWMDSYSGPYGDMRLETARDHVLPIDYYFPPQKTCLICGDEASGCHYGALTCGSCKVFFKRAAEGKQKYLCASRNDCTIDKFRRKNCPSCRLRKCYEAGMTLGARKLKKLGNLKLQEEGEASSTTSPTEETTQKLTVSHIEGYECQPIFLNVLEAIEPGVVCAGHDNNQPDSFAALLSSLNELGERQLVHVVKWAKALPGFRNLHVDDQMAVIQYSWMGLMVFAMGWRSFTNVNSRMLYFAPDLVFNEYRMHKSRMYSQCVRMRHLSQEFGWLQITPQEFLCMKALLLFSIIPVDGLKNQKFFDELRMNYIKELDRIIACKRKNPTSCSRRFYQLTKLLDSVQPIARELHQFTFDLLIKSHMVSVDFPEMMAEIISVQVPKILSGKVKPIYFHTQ
Estrogen receptor (Homo sapiens), sequence (P03372 whole entry, looked up): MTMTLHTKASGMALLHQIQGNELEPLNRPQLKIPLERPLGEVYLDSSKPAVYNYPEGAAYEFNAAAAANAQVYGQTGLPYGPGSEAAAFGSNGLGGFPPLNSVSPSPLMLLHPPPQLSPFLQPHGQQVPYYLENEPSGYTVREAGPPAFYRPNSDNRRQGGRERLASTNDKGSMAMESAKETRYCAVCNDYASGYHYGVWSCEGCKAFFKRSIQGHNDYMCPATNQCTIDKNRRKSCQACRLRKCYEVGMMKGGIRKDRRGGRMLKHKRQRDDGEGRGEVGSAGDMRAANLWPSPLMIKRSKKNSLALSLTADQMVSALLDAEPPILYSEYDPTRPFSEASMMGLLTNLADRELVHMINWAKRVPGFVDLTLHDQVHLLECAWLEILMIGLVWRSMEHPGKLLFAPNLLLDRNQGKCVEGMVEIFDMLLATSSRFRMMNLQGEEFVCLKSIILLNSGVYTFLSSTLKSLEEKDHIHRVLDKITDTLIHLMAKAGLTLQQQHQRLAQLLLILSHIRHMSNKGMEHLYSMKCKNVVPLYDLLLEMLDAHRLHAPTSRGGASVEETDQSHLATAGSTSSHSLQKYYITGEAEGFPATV

Take `CC(O)C(CO)C(C)O` (stereo not given): the Potency entry in test [1], in test [2], in [3], in test [6] and in [7] was “inactive” in each case. Moreover, the result in test [4], in test [5] and in test [8] was inactive.

As for `Cc1ccc(N)nc1`, the Potency result in test [1], in [2], in [3], in test [6] and in test [7] was “inactive” each time. In addition, the outcome in [4], in test [5], in test [9] and in [8] was inactive.

For `C[C@@H]1CCC[C@H](C)N1CCCC(O)(c1ccccc1)c1ccccn1` (stereo not given in full), the Potency entry in test [1], in test [2], in test [3], in test [6] and in [7] was “inactive” in each case. Further, the result in test [4], in test [5], in test [9] and in test [8] was inactive.

On to `N[C@H]1C(O)O[C@H](CO)[C@@H](O)[C@@H]1O` (stereo not given in full), for which the Potency result in test [1], in test [2], in test [3], in test [6], in test [10] and in test [7] was “inactive” in each case. The outcome in test [4], in test [5] and in test [8] was inactive.

As to `CSC(=O)c1cccc2nnsc12`, the Potency entry in test [1], in test [2], in [3] and in [7] was “inactive” throughout. The outcome in [4], in test [5], in test [9] and in test [8] was inactive. Moreover, in test [6], the Potency is 15.4 µM (active).

In the case of `CCCCCCCCCCCCCCCCN(C)C`, the activity change in test [1] was 0.327% [at 6.97 µM, active compounds read high]. Besides, the figures for the activity change, negative = cytotoxicity in test [2], in test [4] and in test [8] were 4.22% [at 6.97 µM], 8.65% [at 8.39 µM] and 1.52% [at 8.39 µM], respectively. For the same molecule, in test [3], the cytotoxicity increase was 2.33% [at 6.97 µM]. Besides, the viability change, negative = cytotoxic in [5] is 0.99% [at 8.39 µM]. Moreover, the activity, negative = inhibition in [6] was 15.5% [at 8.39 µM]. The results for the activity change, negative = inhibition in test [9] and in test [7] were 15.1% [at 8.39 µM] and 2.04% [at 8.39 µM], respectively.

Turning to `CC(C)OC(=O)C(C(=O)OC(C)C)=C1SC=CS1`, the Potency entry in [1], in [2], in [3], in [6], in [10] and in test [7] was “inactive” throughout. For the same molecule, the result in [4], in [5] and in test [8] was inactive.

On to `O=C[C@@H](O)[C@H](O)[C@H](O)CO`, for which the Potency entry in [1], in test [2], in test [3], in test [6] and in test [7] was “inactive” throughout. For the same molecule, the outcome in [4], in test [5] and in test [8] was inactive.

`O=C(O)CCCCCCCCCC(=O)O`: the Potency entry in test [1], in test [2], in test [3], in test [6] and in test [7] was “inactive” throughout. Also, the outcome in test [4], in test [5], in test [9] and in [8] was inactive.

As for `COc1cc(OC)cc(OC)c1`, the Potency result in [1], in [2], in test [3], in test [6], in test [10] and in [7] was “inactive” in each case. Moreover, the outcome in test [4], in test [5] and in [8] was inactive.

In the case of `Cc1ccc2cccnc2c1`, the Potency entry in test [1], in test [2], in test [3], in [6] and in [7] was “inactive” throughout. Moreover, the outcome in test [4], in test [5], in [9] and in test [8] was inactive.

As to `O=C1c2ccccc2C(=O)N1CO`, the Potency entry in [1], in [2], in test [3], in test [6] and in test [7] was “inactive” each time. The result in test [4], in test [5], in test [9] and in test [8] was inactive.

Regarding `O=C(O)COc1ccc2ccccc2c1`, the Potency result in [1], in test [2], in test [3] and in test [7] was “inactive” throughout. Also, the result in test [4], in [5], in test [9] and in test [8] was inactive.

Take `Cc1ccccc1C#N`: the Potency entry in [1], in test [2], in test [3] and in [7] was “inactive” throughout. The outcome in test [4], in test [5], in test [9] and in test [8] was inactive.

Turning to `CCCC(=O)OC`, the Potency entry in [1], in [2], in test [3] and in test [7] was “inactive” each time. Besides, the outcome in test [4], in test [5], in test [9] and in test [8] was inactive.

For the molecule `CC(=O)SCC(CC(=O)c1ccc(C)cc1)C(=O)O` (stereo not given), the Potency entry in [1], in [2], in [3], in [10] and in test [7] was “inactive” in each case. The result in [4], in [5], in test [9] and in [8] was inactive.

With `CC(C)(O)c1ccc(C(C)(C)O)cc1`, the Potency entry in [1], in test [2], in test [3] and in test [7] was “inactive” in each case. For the same molecule, the outcome in [4], in test [5], in [9] and in [8] was inactive.

Regarding `CC(=O)Nc1ccc(OCCOCCOc2ccc(NC(C)=O)cc2)cc1`, the Potency result in [1], in [2], in test [3], in [10] and in [7] was “inactive” in each case. The outcome in [4], in test [5], in [9] and in [8] was inactive.

`COc1cc2nc(N3CCN(C(=O)C4CCCO4)CC3)nc(N)c2cc1OC` (stereo not given): the Potency result in [1], in test [2], in test [3] and in test [10] was “inactive” in each case. Also, the result in test [4], in [5], in test [9] and in [8] was inactive. For the same molecule, the Potency in [7] is 3.35 µM (active).

`CCN1CCN(C(=O)N[C@@H](C(=O)N[C@@H]2C(=O)N3[C@@H]2SC(C)(C)[C@H]3C(=O)O)c2ccccc2)C(=O)C1=O`: the Potency result in [1], in [2], in [3], in test [10] and in [7] was “inactive” throughout. In addition, the outcome in test [4], in [5], in test [9] and in [8] was inactive.

Take `Clc1ccc2c(c1)Nc1ccccc1S2`: the Potency entry in test [1], in test [2], in test [3] and in [7] was “inactive” each time. The outcome in test [4], in test [5] and in test [8] was inactive. Moreover, the Potency in test [6] was 10.6 µM (active).

With `Cc1ccc(S(=O)(=O)NC(=O)NN2CC3CCCC3C2)cc1` (stereo not given), the Potency entry in test [1], in test [2], in test [3], in test [10] and in test [7] was “inactive” throughout. Also, the outcome in [4], in [5], in [9] and in test [8] was inactive.

For `CCOC(=O)COc1ccc2c(C)c(CCN(CC)CC)c(=O)oc2c1Cl`, the Potency entry in [1], in test [2], in test [3], in test [10] and in test [7] was “inactive” throughout. Besides, the outcome in test [4], in test [5], in test [9] and in [8] was inactive.

`CN(C)CCc1c[nH]c2ccc(CS(=O)(=O)N3CCCC3)cc12`: the Potency result in [1], in [2], in test [3], in test [10] and in test [7] was “inactive” each time. Also, the result in test [4], in test [5], in [9] and in [8] was inactive.

`COc1cnc(NS(=O)(=O)c2ccc(N)cc2)nc1`: the Potency result in test [1], in test [2], in [3], in test [10] and in [7] was “inactive” each time. The outcome in test [4], in test [5], in test [9] and in test [8] was inactive.

For `CC(=O)OCC(=O)[C@@]1(O)CC[C@H]2[C@@H]3CCC4=CC(=O)C=C[C@]4(C)[C@H]3[C@@H](O)C[C@@]21C`, the Potency result in [1], in test [3], in test [10] and in test [7] was “inactive” each time. Further, in test [2], the Potency is 10.7 µM (active). For the same molecule, the result in [4], in test [5], in [9] and in test [8] was inactive.

`CCC(C)SSC(C)CC` (stereo not given): the Potency result in [1], in test [2], in test [3] and in [7] was “inactive” in each case. In addition, the result in test [4], in test [5], in test [9] and in test [8] was inactive.
